This is an account of results in PubChem BioAssay AID2641 (National Center for Advancing Translational Sciences (NCATS), 2010).

Values joined by “and” are separate entries in the source; they are usually repeats but may differ in a detail not shown here. Equal entries are not always repeated. Active and inactive are the calls of the source. How the calls were made is not given here.

For this test, the target named is Lysosomal alpha-glucosidase (Homo sapiens) (UniProt P10253). The test can be described thus: qHTS Assay for Inhibitors of Human alpha-Glucosidase as a Potential Chaperone Treatment of Pompe Disease: Stabilizers of Alpha-Glucosidase Under Thermal Denaturation Conditions. Particulars: Recombinant GAA thermal denaturation, residual activity over time, stronger effect = higher value; at 0.31 µM unless noted. The text has this:
NIH Chemical Genomics Center [NCGC]
NIH Molecular Libraries Probe Production centers Network [MLPCN]
Assay Submitter (PI): Wei Zheng
Alpha-glucosidase is responsible for hydrolysis of terminal, non-reducing 1,4-linked alpha-D-glucose residues with release of alpha-D-glucose. It is a lysosomal hydrolase that is required for the degradation of a small percentage (1-3%) of cellular glycogen in human. Deficiency of this enzyme results in glycogen-storage disease type II (GSDII), also referred to as Pompe disease, an autosomal recessive disorder. Structurally normal glycogen is accumulated in lysosomes and cytoplasm in affected patients, primarily in muscle tissues. Excessive glycogen storage within lysosomes may interrupt normal functioning of other organelles and leads to cellular injury. In turn, this leads to enlargement and dysfunction of the entire organ involved (eg, cardiomyopathy and muscle weakness).
It has reported that the improper folding and trafficking of alpha-glucosidase resulting from the genetic mutations may account for a significant number of Pompe patients. […] We optimized this alpha-glucosidase assay in 1536-well plate format for identifying the novel small molecule inhibitors with the structures other than the sugar analogs in order to develop the new pharmacological chaperones.
This assay involves heating purified alpha-glucosidase (Myozyme) in the presence of inhibitors to observe potential stabilization of the enzyme. This binding assay is an indirect measure of chaperone activity, as stabilization may imply proper folding and trafficking of the enzyme to its functional site. Alpha-glucosidase was pre-incubated with only DMSO or 50x IC50 of compound before being exposed to 68 °C heat inactivation. The heating was measured over time, and it was observed that untreated alpha-glucosidase lost more of its activity over time than enzyme treated with compounds.
Temperature Denature Protocol for alpha-Glucosidase
Assay buffer: 50 mM citric acid (titrated with potassium phosphate to pH 5.0), 0.01% Tween-20
1. Prepare 80X solution alpha-glucosidase solution (3.2 nM*80=[…]) in assay buffer.
2. Divide solution into separate 1.5 ml tubes.
3. For each compound, add 50X IC50:
50x IC50 1-DNJ […]
50x IC50 of the […]
4. Incubate 10 min RT after compound addition.
5. Distribute 10 ul from each tube into PCR tubes.
6. Time course of heating: Heat solutions at 68C for 60 min, taking a set of tubes out at 10, 20, 30, 45, and 60 min, while keeping one set on ice whole time.
7. After heating, take out tubes and place on ice for a minimum of 5 min.
8. Transfer 10 ul solution to 790 ul (1:80 dilution) buffer in 1.5 ml tube.
9. Vortex and take three 20 ul aliquots and put in 384 plate.
10. Add 20 ul substrate solution to each well (100 uM 4-methylumbelliferyl alpha-D-glucopyranoside).
12. Add 25 ul stop solution (1 M NaOH, 1 M glycine pH 10).
13. Detect the assay plate in a ViewLux plate reader (PerkinElmer) with Ex=365 nm and Em=440nm.
Background: Quantitative high-throughput screening tests each substance at several concentrations.
For the molecule `O=C1Cc2cc(S(=O)(=O)N3CCN(c4ccc(C(=O)O)cc4)CC3)ccc2N1`, the residual activity vs control after 60 min heating was 302% (active).

`CC(=O)c1ccc(N2CCN(S(=O)(=O)c3cc4c(cc3Cl)NC(=O)C4)CC2)cc1`: the residual activity vs control after 60 min heating was 675% (active).

Consider `O=C1Cc2cc(S(=O)(=O)N3CCN(c4ccc(O)cc4)CC3)ccc2N1`, for which the residual activity vs control after 60 min heating was 170% (active).

With `O=Cc1ccc(N2CCN(S(=O)(=O)c3ccc4c(c3)CC(=O)N4)CC2)cc1`, the residual activity vs control after 60 min heating was 299% (active).

Take `OCC1NCC(O)C(O)C1O` (stereo not drawn): the residual activity vs control after 60 min heating was 421% [at 0.016 µM] (active).

With `O=C1Cc2cc(S(=O)(=O)N3CCN(c4ccc([N+](=O)[O-])cc4)CC3)ccc2N1`, the residual activity vs control after 60 min heating was 464% (active).

On to `N#Cc1ccc(N2CCN(S(=O)(=O)c3ccc4c(c3)CC(=O)N4)CC2)cc1`, for which the residual activity vs control after 60 min heating was 480% (active).

With `CC(=O)c1ccc(N2CCN(S(=O)(=O)c3ccc4c(c3)CC(=O)N4)CC2)cc1`, the residual activity vs control after 60 min heating is 909% (active) and 724% (active) and 584% (active).
